The sample as a whole holds a higher share of hits than the screen did.
DT40 TDP1 CPT: DT40-hTDP1 cell growth loss with CPT; chicken DT40 Tdp1-/-;hTDP1 cells + 20 nM CPT, ATP luminescence, 48 h; Potency, µM (titrated, usually from 46.2 µM), inactives show at the highest dose activity change, negative = growth inhibition, usual class: inhibitors; AID 686979; 420,000 compounds, 12% hits; note: potency is the fitted concentration of half-maximal effect; nearly all actives have a fitted effect of over 55% in size
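Chicken DT40 Tdp1-/- cells complemented with human TDP1, 400 cells/well, exposed to compounds plus 20 nM camptothecin for at least 48 h at 37 C; viability read as ATP content by CellTiter-Glo luminescence.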
ALOX12 inh: inhibitors of human 12S-lipoxygenase ALOX12; P18054; purified 12hLO, xylenol orange hydroperoxide absorbance; Potency, µM (series often up to 108 µM), for the others: top-dose activity change, negative = inhibition, hits mostly inhibitors; 580,000 compounds, 1.1% hits; AID 1671190; note: potency is the fitted concentration of half-maximal effect
Target sequence (P18054 whole entry, looked up): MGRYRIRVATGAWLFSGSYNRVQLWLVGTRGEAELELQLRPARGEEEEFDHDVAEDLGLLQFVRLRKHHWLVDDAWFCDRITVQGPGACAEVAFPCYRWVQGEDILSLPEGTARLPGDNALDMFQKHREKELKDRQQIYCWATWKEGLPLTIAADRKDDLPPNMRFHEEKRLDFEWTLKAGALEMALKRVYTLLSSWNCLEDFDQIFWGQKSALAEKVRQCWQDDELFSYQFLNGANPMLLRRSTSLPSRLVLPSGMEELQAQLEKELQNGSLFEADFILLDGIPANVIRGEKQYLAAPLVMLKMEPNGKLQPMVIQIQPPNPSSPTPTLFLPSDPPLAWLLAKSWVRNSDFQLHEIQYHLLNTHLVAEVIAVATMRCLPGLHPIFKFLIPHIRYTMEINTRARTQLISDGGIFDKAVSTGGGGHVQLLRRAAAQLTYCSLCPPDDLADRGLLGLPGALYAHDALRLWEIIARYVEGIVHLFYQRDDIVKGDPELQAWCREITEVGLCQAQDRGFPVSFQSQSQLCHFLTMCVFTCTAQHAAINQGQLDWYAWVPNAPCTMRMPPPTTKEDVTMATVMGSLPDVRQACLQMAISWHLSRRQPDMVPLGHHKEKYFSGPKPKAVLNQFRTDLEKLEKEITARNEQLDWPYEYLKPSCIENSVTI
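Purified human 12hLO at 150 nM in 25 mM Hepes, 0.01% Triton X-100, pH 7.0, preincubated 15 min at room temperature with compound. Reaction started with 40 uM arachidonic acid, 30 min at room temperature. Hydroperoxide measured by Fe-xylenol orange, 573/405 nm absorbance ratio.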
TDP1 cell noCPT: qHTS for Inhibitors of human tyrosyl-DNA phosphodiesterase 1 (TDP1): qHTS in cells in absence of CPT; DT40 Tdp1-/- hTDP1 cells, no CPT, ATP luminescence, 48 h; Potency, µM (top dose mostly 46.2 µM), for the others: top-dose activity change, negative = growth inhibition, most hits filed as inhibitors; 420,000 compounds, 15% hits; note: potency is the fitted concentration of half-maximal effect; nearly all actives have a fitted effect of over 55% in size
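Compound effects on proliferation are scored in DT40 Tdp1-/-;hTDP1 cells in the absence of CPT. ATP levels (CellTiter-Glo luminescence) are recorded after a ≥48 hr, 37 °C incubation.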
HT1080 IDH1KD tx: HT-1080 IDH1 knockdown cell toxicity (counter line); HT-1080 IDH1 knockdown viability, ATP luminescence, 48 h; Potency, µM (titrated, usually from 46.1 µM), without a hit: at the top dose activity, negative = toxicity, hits mostly cytotoxic; 360,000 compounds, 2% hits; AID 686971;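 note: potency is the fitted concentration of half-maximal effect; 0% = DMSO wells and -100% = cell-free medium wells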
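Cytotoxicity counter-line: IDH1KD HT-1080, 48 h, CellTiter-Glo. Curves classed by r2, magnitude and activity.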
IL1B secr inh: inhibitors of inflammasome signaling (IL-1 beta secretion) | THP-1 LPS/ATP IL-1B secretion, AlphaLISA, 16 h; stronger effect = lower value | activity change, % at 57.5 µM | 360,000 compounds, 4.7% hits | AID 743279; in the data active = activity change below about -50%; inconclusive = mostly about -30% to -49%
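THP-1 cells pretreated 1 hr with compounds (up to 57.5 uM final), then stimulated with LPS (250 ng/mL final) plus ATP (1.25 mM final); secreted IL-1B measured by AlphaLISA after 16 hr, decreased signal indicating inhibition.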
HT1080NT lethal: kills 2HG-producing HT-1080-NT fibrosarcoma cells; HT-1080-NT fibrosarcoma viability, CellTiter-Glo ATP luminescence, 48 h; Potency, µM (series often up to 46.1 µM), for the others: at the top dose activity, negative = less viability, usual class: cytotoxic; 360,000 compounds, 1.6% hits;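 note: NT is the 2HG producing partner of a matched IDH1 knockdown line; potency is the fitted concentration of half-maximal effect; 0% = DMSO-treated cells and -100% = media-only wells without cells; nearly all actives have a fitted effect of over 55% in size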
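HT-1080-NT; 750 cells/well; 5% FBS RPMI; 48 h compound, 37 degrees C; CellTiter-Glo luminescence; curve fitting and curve-class assignment.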
Numbers without * were called inactive; i = inactive; ? = inconclusive; · = no result given; [ ] = another dose, or the depositor's remark. Unless noted, calls come from the whole dose curve; as a rule, active = well fitted curve in the direction sought with a large enough effect; inconclusive = small, poorly fitted or top-dose-only effect, or another doubt; inactive = no such curve, though single readings can be large; an effect the other way counts as inactive or inconclusive. Unless noted, % is set by controls: 0 for no effect and ±100 for the full control effect.

SMILES | DT40 TDP1 CPT | ALOX12 inh | TDP1 cell noCPT | HT1080 IDH1KD tx | IL1B secr inh | HT1080NT lethal
O=C(Cc1cccs1)Nc1cccc(-c2nc3cc4ccccc4cc3[nH]2)c1 | 26µM* | ? | 13µM* | ? | -97* | 23µM*
COc1ccc(C2CC(=O)Oc3c2c(=O)n(C)c2ccccc32)c(OC)c1 (stereo not drawn) | · | -16% | · | · | · | ·
Cc1ccc(S(=O)(=O)N2CCCCC2)cc1C(=O)N(C)CC(=O)Nc1ccc(Cl)c(C(F)(F)F)c1 | ? | i | ? | 3% | -56* | 10%
COc1ccc(-c2cc3nc(CCl)[nH]c(=O)c3s2)cc1 | 4.6µM* | ? | 4.1µM* | 16µM* | -6 | 16µM*
CCOc1ccc(S(=O)(=O)n2ccnc2)cc1C(C)(C)C | · | 16% | · | · | · | ·
CC(=O)Nc1cccc(NC(=O)Cc2cccs2)c1 | 4% | ? | -5% | 0% | 5 | -3%
CNC(=O)NC(=O)CSc1cc(C)c2ccccc2n1 | · | -21% | · | · | · | ·
CNC(=O)NC(=O)C(C)OC(=O)c1c2c(nc3ccccc13)/C(=C/c1cccs1)CC2 (stereo not drawn) | 21µM* | ? | 18µM* | -8% | -4 | -2%
Cc1ccccc1CCN1CCCC(CN(C)C(=O)Nc2ccccc2C)C1 (stereo not drawn) | · | 32% | · | · | · | ·
Cc1cccc(C(=O)NCC(c2cccs2)c2c[nH]c3ccccc23)n1 (stereo not drawn) | · | -5% | · | · | · | ·
O=S(=O)(NCCc1ccccc1)c1ccc(N2CCCCS2(=O)=O)cc1 | 18µM* | -39% | 23µM* | · | · | ·
CCc1ccc(-c2cc(C)no2)cc1S(=O)(=O)N1CCN(C(=O)c2ccco2)CC1 | 0% | -4% | 21µM* | -10% | -19 | -27%
CC(=O)NC(Cc1c[nH]c2ccccc12)C(=O)OCC(=O)Nc1ccc2c(c1)OCO2 (stereo not drawn) | 2% | 0% | -6% | 2% | 9 | 2%
COc1ccc(C(=O)Oc2cc(C)c(Cl)cc2C(C)C)cc1 | · | 1% | · | · | · | ·
Cc1ccc(C)c(-n2c(-c3csc(C)c3)n[nH]c2=S)c1 | -36% | ? | -17% | 10µM* | -2 | ?
Cc1ccc(N2CCN(C(=O)C[C@H]3NC(=O)c4ccccc4NC3=O)CC2)c(C)c1 | · | 18% | · | · | · | ·
CC(C)(C)N1C(=O)[C@H]2[C@@H](c3ccc(Br)cc3)N3C(=O)N(c4ccccc4)C(=O)[C@@]3(Cc3ccccc3)[C@H]2C1=O | ? | 7% | ? | 1% | -1 | -2%
CNC(=O)[C@H]1C[C@H](Oc2cccnc2)CN1C(=O)NCC(C)C | · | 40% | · | · | · | ·
COc1ccc(CCNC(=O)c2nc3ncccn3n2)cc1OC | ? | 71% | 16µM* | 8% | -3 | 6%
COc1cc(/C=C/C(=O)c2ccc3c(c2)OCO3)cc(OC)c1OC | ? | · | 12µM* | ? | -97* | ?
c1ccc2c(c1)OCC(CNc1ncnc3sccc13)O2 (stereo not drawn) | 1.2µM* | -14% | 0.65µM* | 1.2µM* | -12 | 0.73µM*
CCCC(=O)N(Cc1cc(=O)[nH]c2ccccc12)c1ccc(OC)cc1 | 0% | ? | -14% | -13% | 1 | -2%
Cn1cc(C(=O)NC2CCN(Cc3ccccc3)CC2)c2ccccc21 | · | 29% | · | · | · | ·
Cc1oc(-c2cccc(Br)c2)nc1CN1CCC(C(=O)NCCc2ccc(Cl)cc2)CC1 | 16% | -5% | ? | · | · | ·
O=C(c1ccco1)N1CCN(c2ncccn2)CC1 | 21% | 49%[57.4 µM] | 15% | 2% | 14 | 16%
SMILES | DT40 TDP1 CPT | ALOX12 inh | TDP1 cell noCPT | HT1080 IDH1KD tx | IL1B secr inh | HT1080NT lethal
O=C(C[C@@H]1CCNC[C@@H]1Cc1cc(CC2CCCCC2)on1)N1CCC(Cc2ccccc2)CC1 | · | -16% | · | · | · | ·
Cc1cc(OCC(O)CN2CCN(c3ccccn3)CC2)cc(C)c1Cl (stereo not drawn) | ? | ? | ? | ? | -69* | 16µM*
N#Cc1nc(Cl)c(Cl)c(NN)c1Cl | -1% | 9% | -15% | -13% | -54* | -20%
Cc1nc(C)c(C(=O)N2CCCC(C(=O)c3ccc(Cl)cc3C)C2)s1 (stereo not drawn) | 18µM* | -29% | ? | -2% | 17 | -2%
Cc1cccc(CNc2ncnc3ccc(-c4cccnc4)cc23)c1 | 12µM* | ? | 18µM* | · | · | ·
CCCCCCS(=O)(=O)CCO | · | 40% | · | · | · | ·
C=CC[C@H](CC(=O)N(CCO)Cc1ccccc1)C(=O)N[C@H](COC(=O)[C@H](CC=C)CC(=O)OC(C)(C)C)Cc1c[nH]c2ccccc12 | ? | -2% | ? | ? | -60* | ?
N#Cc1ccc(S(=O)(=O)N2CCN(CC(=O)Nc3ccccc3C(=O)NC3CCCC3)CC2)cc1 | · | -27% | · | · | · | ·
O=C(COC(=O)c1cc(-c2ccco2)nc2ccccc12)NCc1ccccc1 | -26% | 10µM* | -24% | -13% | 10 | -14%
Cc1ccccc1-c1cccc([C@@H]2C[C@H]3[C@H](CON3C)CN2Cc2cc(Cl)cc(Cl)c2)c1 | ? | 7% | 23µM* | 4% | -19 | 4%
Cc1cnc(C(=O)N2CC(N(C)Cc3cccnc3)C2)cn1 | · | 27% | · | · | · | ·
S=C(NCc1ccco1)Nc1ccc(Oc2ccccc2)cc1 | ? | 45µM* | ? | 1% | -7 | -6%
CCOC(=O)C1=CC[C@H]2c3c(c4ccc(OC)cc4n3C)C(=O)C1N2S(=O)(=O)c1ccc(C)cc1 | 5.8µM* | -9% | 4.6µM* | ? | 65 | 18µM*
OCCCNc1ncnc2oc(-c3ccccc3)c(-c3ccccc3)c12 | ? | -23% | 16µM* | ? | -24 | ?
O=C(CNC(=O)c1ccccn1)N=Nc1c(O)[nH]c2ccccc12 | ? | ? | 15µM* | -16% | 27 | -21%
NS(=O)(=O)c1ccc(CNC(=O)c2cc(-c3cccs3)nc3ccccc23)cc1 | ? | ? | ? | -4% | 7 | -1%
COc1cccc(C2CC(=O)Nc3cc4c(cc32)OCO4)c1OC(C)C (stereo not drawn) | 21µM* | -13% | ? | · | · | ·
